# From PubChem
# Gal4-VP16 FLuc – VP16 counterscreen qHTS for inhibitors of ROR gamma transcriptional activity; Drosophila S2 Gal4-VP16 UAS-luciferase, luminescence, 20 h; Potency, µM (series often up to 53.6 µM), for the others: top-dose activity, negative = inhibition, actives largely listed as inhibitors; 3.5% of 310,000 active; AID 2546, 2010;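 also: Gal4-VP16 expression switched on by copper sulfate through the metallothionein promoter; nearly all actives have a fitted effect of over 50% in size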
# 12-LOX inh – Primary qHTS assay for inhibitors of human arachidonate 12S-lipoxygenase (ALOX12): Round 2; purified 12hLO, xylenol orange hydroperoxide absorbance; Potency, µM (top dose mostly 108 µM), for the others: at the highest dose activity change, negative = inhibition, actives largely listed as inhibitors; 1.1% of 580,000 active; AID 1671190, 2021
# Target sequence (P18054 whole entry, looked up): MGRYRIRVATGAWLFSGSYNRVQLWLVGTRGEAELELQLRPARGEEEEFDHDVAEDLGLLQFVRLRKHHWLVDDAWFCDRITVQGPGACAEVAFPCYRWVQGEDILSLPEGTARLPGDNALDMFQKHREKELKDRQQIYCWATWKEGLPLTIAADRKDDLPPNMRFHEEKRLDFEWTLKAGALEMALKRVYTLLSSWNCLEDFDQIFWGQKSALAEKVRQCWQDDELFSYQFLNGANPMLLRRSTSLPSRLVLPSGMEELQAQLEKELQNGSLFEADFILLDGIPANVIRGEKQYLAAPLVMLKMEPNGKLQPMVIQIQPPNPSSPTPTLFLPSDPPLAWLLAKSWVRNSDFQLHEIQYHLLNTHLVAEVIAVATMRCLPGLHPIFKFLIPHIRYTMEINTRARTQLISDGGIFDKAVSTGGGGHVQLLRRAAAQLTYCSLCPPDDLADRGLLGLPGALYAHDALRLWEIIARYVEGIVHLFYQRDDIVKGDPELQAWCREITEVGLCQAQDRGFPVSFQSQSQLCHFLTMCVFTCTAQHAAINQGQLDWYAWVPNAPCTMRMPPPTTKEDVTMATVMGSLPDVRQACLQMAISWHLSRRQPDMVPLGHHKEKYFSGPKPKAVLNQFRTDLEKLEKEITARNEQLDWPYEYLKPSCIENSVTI
#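 Purified human 12hLO at 150 nM in 25 mM Hepes, 0.01% Triton X-100, pH 7.0, preincubated 15 min at room temperature with compound. Reaction started with 40 uM arachidonic acid, 30 min at room temperature. Hydroperoxide measured by Fe-xylenol orange, 573/405 nm absorbance ratio.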
# TDP1 cell noCPT – qHTS for Inhibitors of human tyrosyl-DNA phosphodiesterase 1 (TDP1): qHTS in cells in absence of CPT. 15% of 420,000 active. Potency, µM (series often up to 46.2 µM), for inactives: at the top dose activity change, negative = growth inhibition, hits mostly inhibitors. DT40 Tdp1-/- hTDP1 cells, no CPT, ATP luminescence, 48 h; also: nearly all actives have a fitted effect of over 55% in size
#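 Growth of hTDP1-complemented DT40 Tdp1-knockout cells is measured by ATP luminescence after at least 48 hr compound exposure at 37 °C, with DMSO substituting for the 20 nM CPT used in the parallel screen.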
# ELG1 repair inh – qHTS screen for small molecules that inhibit ELG1-dependent DNA repair in human embryonic kidney (HEK293T) cells expressing luciferase-tagged ELG1; AID 504467, 2011; Potency, µM (titrated, usually from 46.1 µM), for inactives: top-dose activity change, negative = inhibition, actives largely listed as inhibitors; 2.3% of 330,000 active; HEK293T ELG1-luciferase reporter, luminescence, 16 h; DNA damage induced by 5-fluorouridine; also: nearly all actives have a fitted effect of over 55% in size
#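 Luminescence from the luciferase reporter, measured 30 min after ONE-Glo reagent at room temperature, was the read-out. Beforehand, 2,000 cells per well were exposed for 16 hr at 37 °C to 5-fluorouridine together with compound or vehicle.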
# DT40 TDP1 CPT – qHTS for Inhibitors of human tyrosyl-DNA phosphodiesterase 1 (TDP1): qHTS in cells in presence of CPT | Potency, µM (top dose mostly 46.2 µM), for inactives: at the highest dose activity change, negative = growth inhibition, most hits filed as inhibitors | 12% of 420,000 active | chicken DT40 Tdp1-/-;hTDP1 cells + 20 nM CPT, ATP luminescence, 48 h | AID 686979, 2013; also: nearly all actives have a fitted effect of over 55% in size
#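 Chicken DT40 Tdp1-/- cells stably complemented with human TDP1 were seeded at 400 cells/well in medium containing 20 nM camptothecin, exposed to pin-transferred compounds, and grown at 37 °C for at least 48 hr. Viability was read as ATP luminescence.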
# RORgamma inh – qHTS for inhibitors of ROR gamma transcriptional activity. Nuclear receptor ROR-gamma (Mus musculus), P51450. Drosophila S2 Gal4-RORgamma UAS-luciferase reporter, 20 h. Potency, µM (top dose mostly 53.6 µM), inactives show top-dose activity change, negative = inhibition, usual class: inhibitors. 5.4% of 310,000 active; also: nearly all actives have a fitted effect of over 60% in size
#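 Using a luciferase readout, inhibitors were identified by reduced reporter activity in Drosophila cells coexpressing a copper-inducible Gal4–ROR gamma fusion and UAS-driven Photinus luciferase, incubated 20 hr after 700 uM copper sulfate.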
# The depositor's hits bear a star; u = inconclusive; x = not tested or not shown; ! = a repeat was not active; [ ] = dose if it differs, or a comment. Most compounds without a hit are left out; they make up all but 15% or so of the library. Calls follow the shape of the dose curve; as a rule, active = well fitted curve in the direction sought with a large enough effect; inconclusive = small, poorly fitted or top-dose-only effect, or another doubt; inactive = no such curve, though single readings can be large; an effect the other way counts as inactive or inconclusive. % is scaled to controls: 0 for no effect and ±100 for the full control effect; potency is read from the fitted curve at half-maximal effect.
SMILES,Gal4-VP16 FLuc,12-LOX inh,TDP1 cell noCPT,ELG1 repair inh,DT40 TDP1 CPT,RORgamma inh
Cc1cc(C)cc(NC(=S)N(Cc2ccc(Cl)cc2)Cc2ccc(C(=O)O)cc2)c1,-19%,35µM*,-30%,u,-27%,42%
COC(=O)CSc1nc(N)c2c3c(sc2n1)C(c1ccccc1)SC(c1ccccc1)C3 (configuration not stated),11µM*,x,2.6µM*,-8%,4.1µM*,10µM*
CCCCCCCC[N+](CCCCCCCC)(CCCCCCCC)CCCCCCCC,2µM*,x,x,x,x,4.5µM*
Cc1ccc(C)c(Nc2nc3nonc3nc2Nc2cccc(C)c2C)c1,x,-9%,2.9µM*,x,3.7µM*,x
CCOc1ccc(CCNC(=O)c2cccc(S(=O)(=O)N3CCCCC3)c2)cc1OCC,x,12%,7.3µM*,u,13µM*,x
COc1cccc(NC(=O)N[C@H]2CCN(C(=O)c3cccn3C)[C@@H]2C(=O)N[C@@H](Cc2cccs2)C(N)=O)c1,x,8%,x,x,x,x
N#CCCn1nc(-c2ccc([N+](=O)[O-])cc2)cc1Nc1ccccc1NC(=O)C(F)(F)F,u,-22%,u,18µM*,u,41%
O=C(Nc1ccc(N2CCOCC2)cc1)c1cc2c(s1)CCCC2,22%,u,u,10%,u,u
CN(C)S(=O)(=O)c1ccc(Nc2nc(C3CC3)nc3c2nnn3Cc2ccccc2Cl)cc1,4µM*,-6%,8.2µM*,u,9.2µM*,-33%
CCOCCn1c(CN2CCN(c3ccccc3)CC2)nc2c1c(=O)n(C)c(=O)n2C,x,-1%,16µM*,x,16µM*,x
C/C(=N/NC(=O)CNC(=O)c1ccccn1)c1ccccc1,2%,4%,9%,u,5%,-3%
Cc1ccc(NC(=O)c2cc(C(C)(C)C)nn2Cc2ccccc2)cc1,-19%,11%,29µM*,u,u,-16%
Cc1ccc(OCC(=O)N/N=C/C=C/c2ccco2)cc1C,u,40µM*,u,1%,u,-10%
CCCCCC(=O)N[C@@H](Cn1cc(F)c(=O)[nH]c1=O)C(=O)O,x,6%[176 µM],x,x,x,x
COc1ccc(C(=O)N2CCC(c3n[nH]c(=O)n3Cc3ccc(C)cc3)CC2)cc1F,x,6%,x,x,x,x
Cc1cnc(C2CCN(S(C)(=O)=O)C2)n1C(C)C (configuration not stated),x,36%,x,x,x,x
CN(CCC1CCOCC1)C(=O)c1cn(Cc2ccccc2F)nn1,x,-2%,x,x,x,x
COc1ccc(CCN(C(=O)c2ccco2)C(C(=O)NC2CCCC2)c2ccncc2)cc1OC (configuration not stated),-8%,-12%,-18%,8%,-14%,25%
COc1ccc2ccccc2c1CN(C)Cc1ccccc1,3%,0%,u,-22%,-29%,-1%
COc1cccc(C(=O)NC2CCCN(c3cc(-c4ccc(F)cc4)[nH]n3)C2)c1 (configuration not stated),x,17%,x,x,x,x
Cc1ccc(NC(=O)CCC(=O)N/N=C/c2ccc(O)cc2O)cc1,-5%,u,16µM*,18µM*,15µM*,-33%
COc1cccc(CNS(=O)(=O)c2ccc3c(c2)OCC(C(=O)N2CCCCC2)O3)c1 (configuration not stated),x,4%,x,x,x,x
